PubChem BioAssay (NCATS)
Records with an inconclusive call do not appear. The source made the active and inactive calls. Calls come from the whole dose curve; as a rule, active = well fitted curve in the direction sought with a large enough effect; inconclusive = small, poorly fitted or top-dose-only effect, or another doubt; inactive = no such curve, though single readings can be large; an effect the other way counts as inactive or inconclusive.

Key:
[1] = test system: CRL-7250; assay: Cytotoxic Profiling of Annotated Libraries Using Quantitative High-Throughput Screening (AID 1296008); details: Five cell lines viability, CellTiter-Glo ATP luminescence, 48-72 h; max response: hits give low values; note: nearly all actives have a fitted effect of over 60% in size; for max response: % is set by controls: 0 for no effect and ±100 for the full control effect
How it was run: (§1)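 Cytotoxicity was measured as CellTiter-Glo ATP luminescence, read after 10 min at room temperature. Compound treatment of the cells lasted 48 or 72 hr at 37 degrees Celsius in a qHTS format.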

[2] = test system: HaCat; assay: as above; details: Five cell lines viability, CellTiter-Glo ATP luminescence, 48-72 h; max response: hits give low values
How it was run: as §1

[3] = test system: NIH3T3; assay: as above; details: Five cell lines viability, CellTiter-Glo ATP luminescence, 48-72 h; max response: hits give low values
How it was run: as §1

[4] = test system: C33A; assay: Primary qHTS to identify gynecologic anti-cancer compounds using libraries of approved drugs and bioactive compounds (AID 1345084); details: Gynecologic cancer cell panel viability, ATPlite luminescence, 48 h; series mostly up to 57.5 µM; note: % is set by controls: 0 for no effect and ±100 for the full control effect; nearly all actives have a fitted effect of over 55% in size
How it was run: (§2)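 Measured: luminescence after ATPlite addition (15 min, RT). Exposure: 48 h, 37 C, 5% CO2.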

[5] = test system: CAOV3; assay: as above; details: Gynecologic cancer cell panel viability, ATPlite luminescence, 48 h; series mostly up to 57.5 µM
How it was run: as §2

[6] = test system: CASKI; assay: as above; details: Gynecologic cancer cell panel viability, ATPlite luminescence, 48 h; series mostly up to 57.5 µM
How it was run: as §2

[7] = test system: Es-2; assay: as above; details: Gynecologic cancer cell panel viability, ATPlite luminescence, 48 h; series mostly up to 57.5 µM
How it was run: as §2

[8] = test system: HeLa; assay: as above; details: Gynecologic cancer cell panel viability, ATPlite luminescence, 48 h; series mostly up to 57.5 µM
How it was run: as §2

[9] = test system: JEG-3; assay: as above; details: Gynecologic cancer cell panel viability, ATPlite luminescence, 48 h; series mostly up to 57.5 µM
How it was run: as §2

[10] = test system: PA-1; assay: as above; details: Gynecologic cancer cell panel viability, ATPlite luminescence, 48 h; series mostly up to 57.5 µM
How it was run: as §2

[11] = test system: Hek293T; assay: as above; details: Gynecologic cancer cell panel viability, ATPlite luminescence, 48 h, control line for the selectivity index; series mostly up to 57.5 µM
How it was run: as §2

[12] = test system: OV90; assay: as above; details: Gynecologic cancer cell panel viability, ATPlite luminescence, 48 h; series mostly up to 57.5 µM
How it was run: as §2

[13] = test system: NIH3T3; assay: qHTS assay to identify novel small-molecules to repurpose for Merkel cell carcinoma treatment (AID 1296009); details: MCC and control cell lines, CellTiter-Glo viability, 72 h; series mostly up to 44.8 µM; note: nearly all actives have a fitted effect of over 60% in size
How it was run: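 After compound transfer in DMSO, plates were kept 72 hr at 37 degree celsius. Luminescent ATP signal from CellTiter-Glo served as viability measure, normalized against DMSO and no-cell controls.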

[14] = test system: SKOV3; assay: Primary qHTS to identify gynecologic anti-cancer compounds using libraries of approved drugs and bioactive compounds (AID 1345084); details: Gynecologic cancer cell panel viability, ATPlite luminescence, 48 h; series mostly up to 57.5 µM; note: % is set by controls: 0 for no effect and ±100 for the full control effect; nearly all actives have a fitted effect of over 55% in size
How it was run: as §2

CC(=O)OC1C(OC(=O)c2ccccc2)C2C(=C(C)CCC2(C)C)C23CCC(C)(C2)C(=O)CC13 (stereo unspecified)
inactive: max response [1] -34.2% | max response [2] -3.85% | max response [3] -18.4% | Potency [4] | Potency [5] | Potency [6] | Potency [7] | Potency [8] | Potency [9] | Potency [10]

CNC(=O)c1cc(Oc2ccc(NC(=O)c3cccc(C(F)(F)F)c3)cc2)ccn1
inactive: max response [1] -16.9% | max response [2] -5.26% | max response [3] -24.9% | Potency [4] | Potency [6] | Potency [7] | Potency [8] | Potency [11] | Potency [9] | Potency [12]

O=C(Nc1ccccc1)c1ccc(Nc2nnc(-c3ccc(O)cc3)c3ccccc23)cc1
inactive: max response [1] -21.4% | max response [2] -7.55% | max response [3] -26.5% | Potency [4] | Potency [5] | Potency [6] | Potency [7] | Potency [8] | Potency [11] | Potency [9] | Potency [12] | Potency [10]

C=CCCN1CCC2(CC1)CN(C(=O)c1c(F)cccc1F)c1ccc(Cl)cc12
inactive: outcome [1] | max response [2] -0.627% | outcome [3] | Potency [13] | Potency [4] | Potency [5] | Potency [6] | Potency [7] | Potency [8] | Potency [11] | Potency [9] | Potency [12] | Potency [10] | Potency [14]

CCc1cccc(CC)c1-n1c(C=C(C)C)c(C(=O)N2CCNCC2)cc(-c2nc(-c3ccc(C(F)(F)F)cc3)cs2)c1=O
inactive: outcome [1] | max response [2] -5.33% | max response [3] -4.22% | Potency [4] | Potency [5] | Potency [6] | Potency [7] | Potency [8] | Potency [11] | Potency [9] | Potency [10]

COc1ccc(S(=O)(=O)Nc2c(C)cc(C)cc2C)cc1
inactive: outcome [1] | max response [2] -0.296% | max response [3] 0.769% | Potency [4] | Potency [5] | Potency [6] | Potency [7] | Potency [8] | Potency [11] | Potency [9] | Potency [12] | Potency [10] | Potency [14]

Cc1ccc(C)c(NC(=O)[C@@H]2CCCN2S(=O)(=O)c2cccc3cccnc23)c1
inactive: max response [1] -9.22% | max response [2] -26.4% | max response [3] -29.5% | Potency [4] | Potency [5] | Potency [6] | Potency [7] | Potency [8] | Potency [11] | Potency [9] | Potency [12] | Potency [10] | Potency [14]

CCc1cc2c(cc1CC)CC(NCC(O)c1ccc(O)c3[nH]c(=O)ccc13)C2 (stereo unspecified)
inactive: outcome [1] | max response [2] 2.19% | max response [3] 2.82% | Potency [4] | Potency [5] | Potency [6] | Potency [7] | Potency [8] | Potency [11] | Potency [9] | Potency [12] | Potency [10]

Cc1nc2c(C(F)(F)F)cccc2nc1-c1ccc(-c2cccc(S(C)(=O)=O)c2)cc1
inactive: max response [1] -1.09% | max response [2] -0.882% | max response [3] -12.4% | Potency [4] | Potency [5] | Potency [6] | Potency [7] | Potency [8] | Potency [11] | Potency [9] | Potency [12] | Potency [10] | Potency [14]

O=C(NCC1(N2CCN(c3ccccc3)CC2)CCOCC1)c1cccnc1Sc1ccccc1
inactive: outcome [1] | max response [2] -2.8% | outcome [3] | Potency [13] | Potency [4] | Potency [5] | Potency [6] | Potency [7] | Potency [8] | Potency [11] | Potency [9] | Potency [12] | Potency [10] | Potency [14]

COc1cc(CN(CCN)C(=O)c2cccs2)ccc1OCc1ccccc1
inactive: max response [1] 4.59% | max response [2] -3.01% | max response [3] -11.2% | Potency [4] | Potency [5] | Potency [6] | Potency [7] | Potency [8] | Potency [11] | Potency [9] | Potency [10] | Potency [14]

COCCCNC(=O)c1ccc(Cn2c(=O)c3ccccc3n(Cc3ccc(C(C)C)cc3)c2=O)cc1
inactive: max response [1] -3.32% | max response [2] 1.44% | max response [3] 4.09% | Potency [4] | Potency [5] | Potency [6] | Potency [7] | Potency [8] | Potency [11] | Potency [9] | Potency [12] | Potency [10] | Potency [14]

C[C@@H](O[C@H]1OCCN(Cc2nn(P(=O)(O)O)c(=O)[nH]2)[C@H]1c1ccc(F)cc1)c1cc(C(F)(F)F)cc(C(F)(F)F)c1
inactive: max response [1] 0.664% | max response [2] -1.44% | max response [3] -9.38% | Potency [4] | Potency [6] | Potency [7] | Potency [8] | Potency [11] | Potency [9] | Potency [12] | Potency [10] | Potency [14]

C=C[C@H](/C=C\c1ccc(O)cc1)c1ccc(O)cc1
inactive: max response [1] -3.27% | max response [2] 1.54% | outcome [3] | Potency [13] | Potency [4] | Potency [5] | Potency [6] | Potency [7] | Potency [8] | Potency [11] | Potency [9] | Potency [12] | Potency [14]

C/C(=C/C=C\C=C\Cc1cnco1)[C@@H](O)C(C)(C)C(N)=O
inactive: max response [1] 0.0485% | max response [2] -5.26% | max response [3] -15.3% | Potency [4] | Potency [5] | Potency [6] | Potency [7] | Potency [8] | Potency [11] | Potency [9] | Potency [12] | Potency [10]

CCOc1ccc(-n2c([C@@H](C)N(Cc3cccnc3)C(=O)Cc3ccc(OC(F)(F)F)cc3)nc3ncccc3c2=O)cc1
inactive: max response [1] 0.299% | max response [2] -4.53% | max response [3] -0.198% | Potency [4] | Potency [5] | Potency [6] | Potency [7] | Potency [8] | Potency [11] | Potency [9] | Potency [12] | Potency [10] | Potency [14]

COc1cc(C(C)C)c(Oc2cnc(N)nc2N)cc1I
inactive: max response [1] -1.85% | max response [2] -19.2% | max response [3] -1.33% | Potency [4] | Potency [5] | Potency [6] | Potency [7] | Potency [8] | Potency [11] | Potency [9] | Potency [12] | Potency [10] | Potency [14]

CCC(C)CNCC(=O)N1CCC2SC=CC2C1COc1cccc(C)c1 (stereo unspecified)
inactive: max response [1] -4.73% | max response [2] 3.39% | max response [3] -20.9% | Potency [4] | Potency [6] | Potency [7] | Potency [8] | Potency [11] | Potency [9] | Potency [12] | Potency [10] | Potency [14]

N#Cc1ccc(COC[C@H]2O[C@@H](n3c(NCc4ccc(Cl)c(Cl)c4)nc4c(N)ncnc43)[C@H](O)[C@@H]2O)cc1
inactive: outcome [1] | max response [2] -23% | max response [3] -0.0303% | Potency [4] | Potency [5] | Potency [6] | Potency [7] | Potency [8] | Potency [11] | Potency [9] | Potency [12] | Potency [10] | Potency [14]

COC(=O)C[C@H]1[C@]2(C)C3=C(C)[C@H](c4ccoc4)C[C@H]3O[C@@H]2[C@H](O)C2[C@](C)(C(=O)OC)C=CC(=O)[C@@]21C (stereo partly specified)
inactive: max response [1] -6.81% | max response [2] -7.74% | max response [3] 3.36% | Potency [4] | Potency [6] | Potency [7] | Potency [8] | Potency [11] | Potency [9] | Potency [12] | Potency [10] | Potency [14]

CC1(C)CC[C@]2(C(=O)O)CC[C@]3(C)C(=CCC4[C@@]5(C)C[C@@H](O)[C@H](O)[C@@](C)(CO)C5CC[C@]43C)[C@@H]2[C@@H]1O (stereo partly specified)
inactive: max response [1] 2.24% | max response [2] -17.5% | max response [3] 4.68% | Potency [4] | Potency [5] | Potency [6] | Potency [7] | Potency [8] | Potency [11] | Potency [9] | Potency [12] | Potency [10]

O=C(NCCCN1CCOCC1)c1cnn2c(-c3ccccc3)cc(-c3ccccc3)nc12
inactive: max response [1] -7.62% | max response [2] -15.4% | max response [3] -12.1% | Potency [4] | Potency [5] | Potency [6] | Potency [7] | Potency [8] | Potency [11] | Potency [9] | Potency [12] | Potency [14]

CCCC(CCC)C(=O)NCc1ccc2c(cnn2-c2ccccc2OC)c1
inactive: max response [1] -29.2% | max response [2] 3.89% | max response [3] 0.011% | Potency [4] | Potency [5] | Potency [6] | Potency [7] | Potency [8] | Potency [11] | Potency [9] | Potency [12] | Potency [10] | Potency [14]

CN(C)C(=O)Nc1cccc(-c2ccc(N(C)C)cc2)c1
inactive: max response [1] -5.4% | max response [2] -0.332% | max response [3] 3% | Potency [4] | Potency [5] | Potency [6] | Potency [7] | Potency [8] | Potency [9] | Potency [12] | Potency [10]

COCCN(C(=O)c1cc(OC)c(OC)c(OC)c1)c1nc(-c2ccccc2)cs1
inactive: max response [1] -0.0444% | max response [2] 0.0568% | max response [3] 3.38% | Potency [4] | Potency [5] | Potency [6] | Potency [7] | Potency [8] | Potency [11] | Potency [9] | Potency [12] | Potency [10]

CC(C)Oc1ccc(-c2cnc3c(-c4ccnc5ccccc45)cnn3c2)cc1
inactive: max response [1] 0.774% | max response [2] 1.5% | max response [3] 3.7% | Potency [4] | Potency [6] | Potency [7] | Potency [8] | Potency [11] | Potency [9] | Potency [12] | Potency [10] | Potency [14]

N#CC(CCCN1CCN(/N=C/c2cccnc2)CC1)(c1ccccc1)c1ccccc1
inactive: max response [1] -20.5% | max response [2] -26.9% | max response [3] -25.1% | Potency [4] | Potency [5] | Potency [6] | Potency [7] | Potency [8] | Potency [11] | Potency [9] | Potency [12] | Potency [10]
